# Sm TGR block: blocks Schistosoma mansoni thioredoxin glutathione reductase; Q962Y6; AID 485364; actives 3% (n = 360,000); Potency, µM (titrated, usually from 114 µM), without a hit: top-dose activity change, negative = inhibition, hits mostly inhibitors; purified TGR, DTNB reduction, TNB absorbance 405 nm; also: nearly all actives have a fitted effect of over 60% in size
#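 First, TGR (20 nM dispensed) and NADPH were mixed with compound. Second, a 15 min room-temperature incubation followed. Third, further NADPH and then DTNB were added to start the reaction. Finally, TNB absorbance was monitored kinetically.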
# AmpC inh detg: blocks E. coli AmpC beta-lactamase in detergent assay; P00811; AmpC hydrolysis of nitrocefin, absorbance 480 nm, 0.01% Triton; Potency, µM (titrated, usually from 114 µM), inactives show at the top dose activity change, negative = inhibition, actives largely listed as inhibitors; actives 0.041% (n = 370,000);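 also: 0% = no-compound wells and -100% = no-enzyme wells; nearly all actives have a fitted effect of over 25% in size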
#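 AmpC (5.3 nM in the dispensed reagent) in 20 mM phosphate pH 7.0 with 0.01% (detergent screen) or 0.0001% Triton X-100 was preincubated with compounds for 15 min at room temperature. Nitrocefin was then added from an 800 uM solution, and hydrolysis was followed at 480 nm.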
# Giardia FBPA inh: blocks Giardia fructose-bisphosphate aldolase activity. A8B2U2. Potency, µM (top dose mostly 59.6 µM), inactives show top-dose activity, negative = inhibition, usual class: inhibitors. AID 2451. purified Giardia FBPA. actives 0.71% (n = 290,000); also: nearly all actives have a fitted effect of over 55% in size
# Target sequence (A8B2U2 whole entry, looked up): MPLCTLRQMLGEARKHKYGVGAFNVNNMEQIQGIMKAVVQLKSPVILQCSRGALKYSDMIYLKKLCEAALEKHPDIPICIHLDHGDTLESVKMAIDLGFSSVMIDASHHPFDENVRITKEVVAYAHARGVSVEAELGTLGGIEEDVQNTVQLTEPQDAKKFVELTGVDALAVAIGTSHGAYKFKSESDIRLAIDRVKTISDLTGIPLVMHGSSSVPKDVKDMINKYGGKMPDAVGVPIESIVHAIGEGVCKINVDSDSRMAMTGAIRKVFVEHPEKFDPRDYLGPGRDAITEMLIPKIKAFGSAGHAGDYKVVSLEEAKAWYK
#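 Giardia FBPA (40 nM reagent) was preincubated 10 min at RT with compound (up to 57.5 uM final), then substrate plus GAPDH/TPI/NAD/arsenate coupling system with diaphorase/resazurin was added; resorufin fluorescence (525/598 nm) was read after 20 min.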
# AmpC inh no detg: blocks E. coli AmpC beta-lactamase in detergent-free assay; AID 485341; Potency, µM (titrated, usually from 57.1 µM), inactives show at the top dose activity change, negative = inhibition, hits mostly inhibitors; actives 0.52% (n = 330,000); AmpC nitrocefin hydrolysis, absorbance 480 nm, 0.0001% Triton;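 also: plate controls were no compound for no effect and no enzyme for full effect; nearly all actives have a fitted effect of over 20% in size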
#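 AmpC (5.3 nM in the dispensed reagent) in 20 mM phosphate pH 7.0 with 0.01% (detergent screen) or 0.0001% Triton X-100 was preincubated with compounds for 15 min at room temperature. Nitrocefin was then added from an 800 uM solution, and hydrolysis was followed at 480 nm.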
# Starred values were filed as active, the others as inactive; ? = inconclusive; · = no result shown; ! = not active in a repeat; [ ] = remark or other dose. A selection: hits, their analogues and other compounds. The true share with any hit is near 3.6%. Calls follow the shape of the dose curve; as a rule, active = well fitted curve in the direction sought with a large enough effect; inconclusive = small, poorly fitted or top-dose-only effect, or another doubt; inactive = no such curve, though single readings can be large; an effect the other way counts as inactive or inconclusive. Unless noted, % is scaled to controls: 0 for no effect and ±100 for the full control effect; potency is read from the fitted curve at half-maximal effect.
SMILES,Sm TGR block,AmpC inh detg,Giardia FBPA inh,AmpC inh no detg
O=C(O)/C=C/C(=O)N(Cc1ccc2c(c1)OCO2)C1CC(=O)N(CCc2ccccc2)C1=O (stereo unspecified),-17%,-17%,6%,-14%
Cc1cc(Cl)ccc1NC(=S)Nc1cccnc1,18µM*,3%,1%,-22%
CCOC(=O)c1ccc2c(c1)[C@@H]1C=CC[C@@H]1[C@H](c1cccc(OC)c1OC)N2,0%,-1%,·,·
CN(Cc1ccco1)c1ncncc1-c1cccc(NS(C)(=O)=O)c1,·,·,-2%,·
COc1cc2c(cc1OC)C1O[C@](c3ccsc3)(C2)Oc2cc(-c3ccccc3)oc(=O)c21,7.1µM*,-8%[22.9 µM],7%[12.9 µM],-27%[11.4 µM]
NC(=O)C1CCN(C2CC(=O)N(Cc3ccc(N4CCCC4=O)cc3)C2=O)CC1 (stereo unspecified),35µM*,-7%,2%,-17%
Cc1ccccc1NC(=O)C1CCCN(S(=O)(=O)c2cccc3cccnc23)C1 (stereo unspecified),2%,?,5%,5µM*
O=C1NC(=O)N(Cc2ccc(F)cc2)C(=O)/C1=C\c1ccc(N2CCCC2)cc1,1.3µM*,-1%,1%,-46%
CCOC(=O)c1cnc2c(Cl)cc(Cl)cc2c1NCCCN1CCOCC1,13µM*,?,5%,-3%
COc1cc(NC(=S)N2CCN(CCO)CC2)c(OC)cc1Cl,1%,-5%,-3%,-7%
CN(C)CCCNC(=O)CC(c1ccc(F)cc1)c1ccco1 (stereo unspecified),-13%,?,0%,-12%
CCN(C(=O)CN1C(=O)/C(=C/c2ccccc2)SC1=S)C1CCS(=O)(=O)C1 (stereo unspecified),-1%,3%,0%,2%
CC(/C=N/NC(=O)c1cnccn1)=C\c1ccco1,28µM*,8%,?,-10%
CC(/C=N/n1c(-c2cccnc2)n[nH]c1=S)=C\c1ccco1,40µM*,-6%,-4%,-39%
COc1cc(/C=C2/C(=O)N(c3ccc(C(=O)O)cc3)N=C2C)cc(OC)c1O,10µM*,1%,?,-6%
Cc1ccc(C)c(N(C(=O)Cn2nnc3ccccc32)C(C(=O)NCc2ccco2)c2ccncc2)c1 (stereo unspecified),-31%,7%,-13%,2%
CCc1nc2nc(C)cc(Nc3ccc(OC)cc3)n2n1,-6%,-1%,·,·
c1cncc(-c2cc(-n3ccnc3)ncn2)c1,·,·,0%,·
O=C1NNC(c2ccccc2)=N/C1=C\c1ccccc1Cl,-9%,-8%,-25%,-49%
CCOCCCNC(=S)N1CCN(c2nc(-c3ccc(F)cc3)cs2)CC1,10%,-14%,-8%,45%
O=C(CC1C(=O)NCCN1Cc1ccc(Cl)c(F)c1)NCCc1cccnc1 (stereo unspecified),45µM*,4%,1%,42%
Nc1nc(N2CCCCC2)nc(N(c2ccccc2)c2ccccc2)n1,-12%,?,0%,0.63µM*
CC(=O)c1ccc(N2CCN(C(=O)CN3C(=O)NC4(CCCCC4)C3=O)CC2)c(F)c1,-2%,0%,·,-10%
CCc1ccc(NC(=O)CSc2nc(=O)n(Cc3ccco3)c3c2CCC3)cc1,45µM*,-1%,·,·
O=C(CCC(=O)N1CC2CCCN2c2ccccc21)NCc1ccccc1 (stereo unspecified),-5%,23%,·,·
SMILES,Sm TGR block,AmpC inh detg,Giardia FBPA inh,AmpC inh no detg
NCCCNc1ccc([N+](=O)[O-])cc1C(F)(F)F,0%,-5%,-2%,-8%
O=C(c1ccc(Nc2nc3ccccc3n3nnnc23)cc1)N1CCN(c2ccc(F)cc2)CC1,4%,-10%,·,·
Cc1ccc(N(C(=O)CNC(=O)c2ccco2)C(C(=O)NCC2CCCO2)c2ccccc2)c(C)c1 (stereo unspecified),-10%,-14%,9%,121%
Nc1c2c(nc3ccccc13)N(C1CCCCC1)CC2,-5%,-8%,?,-31%
COc1cccc(C(=O)Nc2ccccc2OCc2cc(=O)n3ccccc3n2)c1,4%,23%,·,·
Cc1ccc(-c2noc(N=O)c2NO)cc1,-22%,0%,?,-29%
Cc1[nH]c2ccccc2c1CCC(N)=O,-4%,-17%,-2%,-15%
CC(=O)N[C@@H](C)C(=O)OC(C)C(=O)Nc1cccc([N+](=O)[O-])c1 (stereo partly specified),2%,?,9%,-5%[11.4 µM]
O=C1/C(=C\c2cc(Br)cc(Br)c2O)SC(=S)N1Cc1ccccc1,40µM*,-4%,-13%,-40%
Cc1cc(NC(=S)Nc2cccnc2)ccc1Br,18µM*,4%,-14%,-29%
CN(Cc1ccon1)C(=O)CC1C(=O)NCCN1Cc1cccc(F)c1F (stereo unspecified),?,2%,·,0%
CC(=O)NN1C(=O)c2ccccc2NC1c1ccc([N+](=O)[O-])o1 (stereo unspecified),40µM*,-9%,-4%,-27%
CCN(c1ccccc1)S(=O)(=O)c1ccc(NC(=S)NC(=O)c2cccs2)cc1,?,1%,-1%,14µM*
N#CC12COC3(CCCCC3C1(C#N)C#N)OC2=N (stereo unspecified),18µM*,0%,-28%,-8%
CC(=O)Oc1cc(-c2coc3cc(OC(C)=O)c(OC(C)=O)c(OC(C)=O)c3c2=O)cc(OC(C)=O)c1OC(C)=O,·,·,5.6µM*,·
COc1ccc(C2C=C(c3ccc(C)cc3)Nc3ncnn32)cc1 (stereo unspecified),28µM*,-4%,-20%,-5%
Cc1ccc(-c2csc(NC(=O)Cc3ccc(F)cc3)n2)o1,7.1µM*,9%,-19%,?
O=C(CSc1ccc(-c2ccco2)nn1)c1ccc(F)cc1,20µM*,?,-25%,-29%
O=C(Nc1cccc(C(F)(F)F)c1)c1ccc2nc(-c3ccco3)c(-c3ccco3)nc2c1,3.5µM*,-7%,?,-53%
S=C(NCC1CCCO1)Nc1ccc(Cl)cc1Cl (stereo unspecified),50µM*,-4%,0%,-17%
O=C(c1ccccc1)C(Nc1ccccn1)c1ccccc1 (stereo unspecified),·,-5%,0%,-32%
CC(=O)c1ccc([N+](=O)[O-])c(CS(=O)(=O)c2ccc(Cl)cc2)c1,3%,0%,5%,-17%
CCOc1ccccc1NC(=O)C(=O)N/N=C/c1cc(Br)ccc1O,0%,-3%,6%,-15%
COc1cc(OC)c(NC(=O)N2CCc3c([nH]c4ccccc34)C2c2ccccc2F)cc1Cl (stereo unspecified),13%,26%,·,·
Cn1c2c(c(=O)[nH]c1=O)C(c1ccc(O)cc1)C1=C(N2)c2ccccc2C1=O (stereo unspecified),-7%,0%,-12%,18µM*
COc1ccc(C(=O)C[n+]2cn(C(F)F)c3ccccc32)c(F)c1,10µM*,3%,7%,-22%
CN1C(=O)C2(c3ccccc31)C1CCCC=C1C(C#N)=C(N)C2(C#N)C#N (stereo unspecified),20µM*,?,?,-51%
Cc1c(N=NC2=C(O)CC(C)(C)CC2=O)c(=O)n(-c2ccccc2)n1C,13µM*,?,-14%,-29%
COc1ccc(CCNC2CC(=O)N(N(C)C)C2=O)cc1OC (stereo unspecified),-5%[57.1 µM],0%,-4%,-13%

# Source: PubChem BioAssay (National Center for Advancing Translational Sciences (NCATS))
